# Measured values from PubChem BioAssay (NCATS).
# Results filed as inconclusive are left out. Unmarked numbers belong to inactive results. Calls follow the shape of the dose curve; as a rule, active = well fitted inhibition curve with a large enough effect; inconclusive = small, poorly fitted or top-dose-only effect; inactive = flat fitted curve, though single readings scatter.
# Tested on: astro (control astrocytes)
# Assay: Drug repurposing screens with cells derived from glioblastoma tumor samples (AID 1345199); also: nearly all actives have a fitted effect of over 40% in size
# Conditions: viability, ATP luminescence, 48 h; series mostly up to 45.9 µM; activity, negative = cell killing: at the top concentration
# Summary of the method: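 Four patient lines of CD133+ GBM neurospheres were screened at several concentrations; hits were retested in those lines plus three slower-growing GBM lines, using 48-hour treatment and ATP-based viability.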
# % is scaled to controls: 0 for no effect and ±100 for the full control effect.
row,Structure (SMILES),"activity, negative = cell killing"
1,CC1(C)S[C@@H]2[C@H](NC(=O)C(C(=O)O)c3ccsc3)C(=O)N2[C@H]1C(=O)O (stereo partly specified),2.65%
2,CC1=C(/C=C/C(C)=C/C=C/C(C)=C/C=C/C=C(C)/C=C/C=C(C)/C=C/C2=C(C)CCCC2(C)C)C(C)(C)CCC1,-8.06%
3,CO[C@H]1C[C@H](O[C@H]2[C@H](C)[C@@H](O[C@@H]3O[C@H](C)C[C@H](N(C)C)[C@H]3OC(C)=O)[C@@H](C)C[C@]3(CO3)C(=O)[C@H](C)[C@@H](OC(C)=O)[C@@H](C)[C@@H](C)OC(=O)[C@@H]2C)O[C@@H](C)[C@@H]1OC(C)=O,-5.03% [at 21.2 µM]
4,O=C(O)CN(CCN(CC(=O)O)CC(=O)O)CC(=O)O,-5.83%
5,CCOC(C)=O,-17%
6,C[C@H](CCC(=O)O)[C@H]1CC[C@H]2[C@@H]3[C@H](O)C[C@@H]4C[C@H](O)CC[C@]4(C)[C@H]3CC[C@]12C,-1.02% [at 21.2 µM]
7,CCCC(=O)O[C@]1(C(=O)COC(C)=O)CC[C@H]2[C@@H]3C[C@H](F)C4=CC(=O)C=C[C@]4(C)[C@@]3(F)[C@@H](O)C[C@@]21C,-17.1%
8,O=S(=O)(O)O,-26.1%
9,CCC(=O)O[C@@H]1CC(=O)O[C@H](C)C/C=C/C=C/[C@H](O)[C@H](C)C[C@H](CC=O)[C@H](O[C@@H]2O[C@H](C)[C@@H](O[C@H]3C[C@@](C)(O)[C@@H](OC(=O)CC)[C@H](C)O3)[C@H](N(C)C)[C@H]2O)[C@H]1OC,20% [at 21.2 µM]
10,CC[N+](C)(C)Cc1ccccc1Br,-0.287% [at 21.2 µM]
11,CC(C)(C)C(=O)OCOC(=O)[C@@H]1N2C(=O)[C@@H](N=CN3CCCCCC3)[C@H]2SC1(C)C,-2.81% [at 21.2 µM]
